# In the library only some 4.7% were active in any assay of this set; here they are far more common.
# D1 antagonist = Antagonist of Human D 1 Dopamine Receptor: qHTS; D(1A) dopamine receptor (Homo sapiens), P21728; HEK293 TREx D1 cells, calcium flux, dopamine EC80; active compounds read low; activity change, negative = inhibition, % at 10 µM; 3.2% of 360,000 active; in the data active means activity change below about -30%; further: on the % scale 0 is the no-effect control and ±100 the full control effect
#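 Using tetracycline-induced force-coupled D1 Hek293 cells and a calcium dye, signals were followed for 180 s after compound, then for 180 s after EC80 dopamine, to detect inhibitors.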
# D1 PAM = Potentiators of Human D1 Dopamine Receptor: qHTS | potentiation, % at 10 µM | HEK293 TREx D1 cells, calcium flux, dopamine EC20 potentiation | AID 504651, 2011 | 0.036% of 360,000 active | D(1A) dopamine receptor (Homo sapiens), P21728; in the data active means potentiation above about 30%; further: 0% is about no effect
# D1 ag = Allosteric Agonists of the Human D1 Dopamine Receptor: qHTS; 1% of 360,000 active; AID 504660, 2011; activation, % at 2 µM; HEK293 T-REx D1 cells, calcium flux, agonist mode; further: 0% is about no effect
#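 Inducible HEK293 T-REx D1 cells, force-coupled to calcium signalling, were plated at 4000 cells/well with tetracycline and held overnight at 30 C. After no-wash calcium dye loading, compound-evoked calcium rise over 180 s flagged agonists.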
# TRHR agonist = qHTS for Small Molecule Agonists and Allosteric Enhancers of Human TRH Receptor: Primary Screen for Agonists; 0.18% of 360,000 active; AID 493084, 2011; TRHR cells, calcium flux fluo-8, FDSS agonist mode; activation, % at 2 µM; further: 0% is about no effect
# Target sequence (P34981 whole entry, looked up): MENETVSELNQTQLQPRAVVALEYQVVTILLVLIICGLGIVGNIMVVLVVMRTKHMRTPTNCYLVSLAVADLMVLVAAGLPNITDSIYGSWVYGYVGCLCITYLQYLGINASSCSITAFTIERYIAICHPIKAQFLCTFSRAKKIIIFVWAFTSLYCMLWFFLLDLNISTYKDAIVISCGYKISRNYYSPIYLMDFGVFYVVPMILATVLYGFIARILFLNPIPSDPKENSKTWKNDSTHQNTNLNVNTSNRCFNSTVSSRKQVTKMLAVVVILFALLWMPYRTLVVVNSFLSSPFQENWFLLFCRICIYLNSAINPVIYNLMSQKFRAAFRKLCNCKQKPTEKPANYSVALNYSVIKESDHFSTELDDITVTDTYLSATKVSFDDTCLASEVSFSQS
#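 Read-out: compound-evoked intracellular calcium rise in TRHR cells, fluo-8 dye, kinetic FDSS fluorescence at 1 s/cycle following a 10-cycle baseline. Cells cultured overnight before dye loading (30 min–1.5 h, RT).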
# TRHR enhancer = qHTS for Small Molecule Agonists and Allosteric Enhancers of Human TRH Receptor: Primary Screen for Enhancers | TRHR cells, fluo-8 calcium fluorescence, EC20 TRH enhancement | enhancement, % at 2 µM | 0.66% of 360,000 active | AID 493056, 2011; in the data active means enhancement above about 30%; further: 0% is about no effect
#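 TRHR-expressing cells loaded with fluo-8 calcium dye were read kinetically (ex 480/em 530) during compound addition, then stimulated with an EC20 of TRH (10 nM final). Enhancement of the Gq-mediated intracellular calcium response was scored.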
# An asterisk follows results filed as active; . = no result shown. Unless noted, no stated cut-off is given here; in the data, active means activation above about 30%; inactive means the rest.
SMILES,D1 antagonist,D1 PAM,D1 ag,TRHR agonist,TRHR enhancer
O=C(CNC(c1ccccc1)c1ccccc1)Nc1c(F)cccc1F,-38*,-4,0,-1,-3
Cc1ccc(Cl)cc1N1CCN(C(=O)Cn2ncc3c4ccccc4n(C)c3c2=O)CC1,-33*,-3,0,0,-2
COc1ccc(NC(=O)c2n[nH]c(=O)c3ccccc23)cc1S(=O)(=O)N1CCCCC1,-39*,-1,1,0,-3
Cc1cc(C)n(-c2ccc(NC(=O)C3CCCCN3C(=O)c3ccoc3)cc2)n1 (stereo unspecified),7,0,7,0,2
CSc1nc(N)c(C#N)c(-c2ccc(Cl)cc2)c1C#N,-32*,-11,9,2,0
N=c1oc2c3c4c(cc2cc1C(=O)Nc1ccccc1)CCCN4CCC3,-88*,-8,385*,94*,-16
CCc1ccc(NC(=O)CSc2nccn2C2CCCC2)cc1,-5,-1,1,-1,-1
CCN(CC)c1cc2c(cc1F)c(=O)c(S(=O)(=O)c1cc(C)ccc1C)cn2Cc1ccccc1,1,-4,1,0,8
COc1ccc2[nH]c3c(=O)n(CCCCC(=O)N4CCC(C(N)=O)CC4)c(=S)[nH]c3c2c1,-36*,0,2,0,-1
Cc1ccc(Nc2cc(-n3cccn3)ncn2)c(C)c1,-5,-2,4,0,-6
CC(=O)c1ccc(S(=O)(=O)NCCCC(=O)N(C)Cc2ccc3c(c2)OCO3)cc1,-57*,-9,7,0,-6
Cn1ncc(Cl)c1C(=O)N/N=C/c1cccc(OC2CSC2)c1,-45*,-4,11,0,-10
CN(C)C(=O)/C(=C\c1ccc(-c2cccc([N+](=O)[O-])c2)o1)NC(=O)c1ccccc1,13,-7,0,0,-5
Cc1ccc(OCC(=O)Nc2cccc(S(=O)(=O)NC3=NCCCCC3)c2)cc1C,6,-1,10,-1,0
COc1ccc(N(CC(=O)Nc2ccccc2C)S(=O)(=O)c2ccccc2[N+](=O)[O-])c(OC)c1,-5,-4,2,0,-3
CCCCn1c(=O)c(CCC(=O)OCC(=O)NC(=O)NCCC(C)C)nc2ccccc21,2,0,1,0,30*
C#CCOCCOCCOCCNc1nc(N2CCN(C(=O)[C@H](CCCCN)n3cc([C@@H](N)C(C)CC)nn3)CC2)nc(N2CCN(C(=O)[C@H](CCCCN)n3cc([C@@H](N)CO)nn3)CC2)n1 (stereo partly specified),18,2,1,0,37*
CC(=O)Nc1ccc2sc(C)nc2c1,2,-6,3,-1,37*
Cc1cc(C(=O)NCc2ccccc2Cl)n(-c2ccccc2)n1,-38*,-3,1,0,-5
O=C(NCC1CCCO1)c1nn2c(C(F)(F)F)cc(-c3ccc(Br)o3)nc2c1Br (stereo unspecified),1,.,2,-1,1
CC(C)Cn1c(N)c(C(=O)CSc2ccc3c(c2)OCCO3)c(=O)n(C)c1=O,-33*,-7,24,1,1
CCOc1cccc(NC(=O)C2CC(=O)N(CC)C(=Nc3ccc(F)cc3)S2)c1 (stereo unspecified),-16,-3,6,2,-13
COC(=O)c1nnn(-c2nonc2N)c1CSc1nc2ccccc2s1,-25,-4,-1,0,3
Cc1cccc(N(C(=O)c2nsc(Cl)c2Cl)C(C(=O)NC2CCCC2)c2ccc(O)cc2)c1C (stereo unspecified),-40*,-8,6,0,-6
CN1CC2(C)OC(=O)C(Cl)=C2CC1c1ccccc1 (stereo unspecified),-55*,-6,3,0,-3
CC1CN(C(=O)Nc2ccc(C(=O)NCc3ccccc3F)cc2)c2ccccc2S1 (stereo unspecified),7,-2,9,-2,1

# Compound activity as filed in PubChem.
